High-throughput results from PubChem.
AmpC no deterg: inhibitors of E. coli AmpC beta-lactamase without detergent | Potency, µM (highest dose often 57.1 µM), for the others: at the top dose activity change, negative = inhibition, most hits filed as inhibitors | AID 485341 | hit rate 0.52% among 330,000 | AmpC nitrocefin hydrolysis, absorbance 480 nm, 0.0001% Triton;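 further: plate controls were no compound for no effect and no enzyme for full effect; nearly all actives have a fitted effect of over 20% in size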
Target sequence (P00811 whole entry, looked up): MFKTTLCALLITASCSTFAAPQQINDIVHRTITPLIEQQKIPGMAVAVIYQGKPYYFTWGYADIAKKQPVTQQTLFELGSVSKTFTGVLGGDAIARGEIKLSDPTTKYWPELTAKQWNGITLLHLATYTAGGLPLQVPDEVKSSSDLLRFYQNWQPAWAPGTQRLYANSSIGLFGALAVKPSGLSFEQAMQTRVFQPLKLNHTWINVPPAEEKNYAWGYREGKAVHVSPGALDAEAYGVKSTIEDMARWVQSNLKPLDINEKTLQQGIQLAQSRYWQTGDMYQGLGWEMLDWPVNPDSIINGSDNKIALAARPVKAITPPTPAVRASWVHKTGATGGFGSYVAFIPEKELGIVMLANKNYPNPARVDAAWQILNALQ
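20 mM phosphate pH 7.0 + 0.01% (detergent screen) or 0.0001% Triton X-100; 5.3 nM AmpC reagent; cpd preinc 15 min RT; nitrocefin (800 uM stock) to start; A480 q20 s × 4 min; Activity was normalised to no-enzyme and no-compound control wells.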
FBPA Giardia inh: inhibitors of Giardia lamblia fructose-1,6-bisphosphate aldolase; A8B2U2; purified Giardia FBPA; Potency, µM (doses to about 59.6 µM), without a hit: top-dose activity, negative = inhibition, most hits filed as inhibitors; hit rate 0.71% among 290,000; further: nearly all actives have a fitted effect of over 55% in size
Target sequence (A8B2U2 whole entry, looked up): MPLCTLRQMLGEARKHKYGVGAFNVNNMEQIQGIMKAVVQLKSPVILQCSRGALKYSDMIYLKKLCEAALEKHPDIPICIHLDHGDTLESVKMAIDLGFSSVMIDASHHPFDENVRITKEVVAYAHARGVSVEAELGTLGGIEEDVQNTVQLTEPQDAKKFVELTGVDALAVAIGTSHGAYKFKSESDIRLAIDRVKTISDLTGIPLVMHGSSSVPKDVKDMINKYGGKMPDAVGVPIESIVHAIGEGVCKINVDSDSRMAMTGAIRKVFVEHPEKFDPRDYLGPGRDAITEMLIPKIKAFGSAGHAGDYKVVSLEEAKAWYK
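Giardia FBPA (40 nM reagent) was preincubated 10 min at RT with compound (up to 57.5 uM final), then substrate plus GAPDH/TPI/NAD/arsenate coupling system with diaphorase/resazurin was added; resorufin fluorescence (525/598 nm) was read after 20 min.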
RE007 growth inh: less growth of the S. pombe RE007 Vpr strain; Potency, µM (titrated, usually from 92.2 µM), inactives show at the highest dose activity change, negative = less growth, usual class: inhibitors; S. pombe RE007 Vpr strain, BacTiter-Glo ATP luminescence, 24 h; hit rate 0.21% among 360,000; active means well fitted falling curve with a large enough effect; inconclusive means small, poorly fitted or top-dose-only effect; inactive means no such curve, though single readings can be large or run the other way; further: nearly all actives have a fitted effect of over 50% in size
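Fission yeast strain RE007, carrying one chromosomally integrated HIV-1 vpr copy, was seeded at OD 0.01 in PMG+AL medium with 23 nL pinned compound. After 24 h at 30 °C and 99% humidity, viability was read by BacTiter-Glo luminescence.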
AmpC detergent: AmpC beta-lactamase inhibition with detergent present | AmpC hydrolysis of nitrocefin, absorbance 480 nm, 0.01% Triton | hit rate 0.041% among 370,000 | Potency, µM (titrated, usually from 114 µM), for the others: at the top dose activity change, negative = inhibition, actives largely listed as inhibitors;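 further: 0% = no-compound wells and -100% = no-enzyme wells; nearly all actives have a fitted effect of over 25% in size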
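20 mM phosphate pH 7.0 + 0.01% (detergent screen) or 0.0001% Triton X-100; 5.3 nM AmpC reagent; cpd preinc 15 min RT; nitrocefin (800 uM stock) to start; A480 q20 s × 4 min; Activity was normalised to no-enzyme and no-compound control wells.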
Sm TGR block: blocks Schistosoma mansoni thioredoxin glutathione reductase; hit rate 3% among 360,000; Q962Y6; AID 485364; Potency, µM (top dose mostly 114 µM), for inactives: at the highest dose activity change, negative = inhibition, actives largely listed as inhibitors; purified TGR, DTNB reduction, TNB absorbance 405 nm; further: nearly all actives have a fitted effect of over 60% in size
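First, TGR (20 nM dispensed) and NADPH were mixed with compound. Second, a 15 min room-temperature incubation followed. Third, further NADPH and then DTNB were added to start the reaction. Finally, TNB absorbance was monitored kinetically.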
Numbers without * were called inactive; [ ] = dose if it differs, or a comment. This is a sample that favours compounds with a hit; in the whole collection about 3.4% have one here. Unless noted, the call rests on the fitted dose curve; in most records, active means well fitted curve in the direction sought with a large enough effect; inconclusive means small, poorly fitted or top-dose-only effect, or another doubt; inactive means no such curve, though single readings can be large; an effect the other way counts as inactive or inconclusive. Unless noted, on the % scale 0 is the no-effect control and ±100 the full control effect; potency means the concentration at half of the fitted maximal effect.

Screening CC(C)[C@@]1(NC(=O)[C@@H]2C=C3c4cccc5[nH]cc(c45)C[C@H]3N(C)C2)O[C@@]2(O)[C@@H]3CCCN3C(=O)[C@H](Cc3ccccc3)N2C1=O returned AmpC no deterg 58%, FBPA Giardia inh inconclusive, AmpC detergent -11% and Sm TGR block 8.9µM*.
O=C(O)c1ccc(NC2=C/C(=N/S(=O)(=O)c3ccccc3)c3ccccc3C2=O)cc1 was read as AmpC no deterg -37%, FBPA Giardia inh inconclusive, RE007 growth inh inconclusive, AmpC detergent 4% and Sm TGR block 20µM*.
Screening COc1ccc(N2C(=O)CC(Sc3n[nH]c(-c4cccc(C)c4)n3)C2=O)cc1 (centres undefined) returned AmpC no deterg -27%, FBPA Giardia inh -22%, RE007 growth inh 20µM*, AmpC detergent -1% and Sm TGR block 0.32µM*.
Screening O=C(COC(=O)[C@@H]1CCCN1S(=O)(=O)c1ccc(Cl)cc1)NC1CC1 returned AmpC no deterg 7%, RE007 growth inh -7%, AmpC detergent 3% and Sm TGR block 23%.
`CCCC(=O)Nc1nnc(CCc2ccccc2)s1` gave AmpC no deterg 1%, FBPA Giardia inh 6%, RE007 growth inh -5%, AmpC detergent inconclusive and Sm TGR block 7%.
`Cc1cccc(C)c1NC(=O)CCS(=O)(=O)c1ccc2c(c1)n(C)c(=O)c(=O)n2C` gave AmpC detergent -5% and Sm TGR block -18%.
Cc1ccc(-c2c(C(=O)Nc3ccccc3C)c(C)[nH]c(=S)c2C#N)o1 was read as AmpC no deterg -1%[2.29 µM], FBPA Giardia inh inconclusive, RE007 growth inh -9%, AmpC detergent 1% and Sm TGR block inconclusive.
For Fc1ccc(NC(=S)Nc2cccc3cnccc23)cc1 the results were AmpC no deterg -19%[11.4 µM], FBPA Giardia inh 2.8µM*, RE007 growth inh -23%, AmpC detergent -2% and Sm TGR block 45µM*.
Screening CCCCN(C(=O)Cn1ncc(Cl)c(Cl)c1=O)c1c(N)n(CC(C)C)c(=O)[nH]c1=O returned AmpC no deterg 0%, FBPA Giardia inh 7%, RE007 growth inh -14%, AmpC detergent 10% and Sm TGR block 4.5µM*.
Cc1cccc(C)c1N1C(=O)CC(N2CCSCC2)C1=O (centres undefined) was read as AmpC no deterg -13%, FBPA Giardia inh 1%, RE007 growth inh inconclusive, AmpC detergent -1% and Sm TGR block 45µM*.
For CC(C)CNC(=O)C1CCN(c2ccc(S(=O)(=O)N3CCOCC3)cc2)CC1 the results were AmpC no deterg 17%, FBPA Giardia inh 3%, RE007 growth inh -14%, AmpC detergent -13% and Sm TGR block 0%.
`O=C1NN(c2ccc(F)cc2)C(=O)/C1=C\C=C\c1ccco1` gave AmpC no deterg -21%, FBPA Giardia inh -1%, RE007 growth inh -9%, AmpC detergent -11% and Sm TGR block inconclusive.
`Cc1ccc(SCC(=O)OCC(=O)N(CCC#N)c2ccccc2)cc1C` gave AmpC no deterg 26%, RE007 growth inh -21%, AmpC detergent 0% and Sm TGR block inconclusive.
For COc1cc(C(C[N+](=O)[O-])c2c(C)cc3ccccn23)ccc1O (centres undefined) the results were AmpC no deterg 11%, FBPA Giardia inh -27%, RE007 growth inh inconclusive, AmpC detergent -6% and Sm TGR block 18µM*.
`COc1ccc(C2=CC(c3ccc(C)cc3)n3nnnc3N2)cc1` (centres undefined) gave AmpC no deterg -34%, FBPA Giardia inh -19%, RE007 growth inh -29%, AmpC detergent -7% and Sm TGR block -13%.
Screening CN(C)c1nc(N)nc(-c2nc3ccccc3s2)n1 returned AmpC no deterg 0%, FBPA Giardia inh 9%, RE007 growth inh 1%, AmpC detergent -1% and Sm TGR block -2%.
`CCCN1C(=O)S/C(=C\c2ccc(N3CCOCC3)cc2C)C1=O` gave AmpC no deterg -11%, FBPA Giardia inh 11%, AmpC detergent -7% and Sm TGR block 2%.
CCOC(=O)C1CCN(CC(=O)c2c(C)[nH]c3cc(C)ccc23)CC1 was read as AmpC no deterg 11%, FBPA Giardia inh -8%, RE007 growth inh -3%, AmpC detergent -2% and Sm TGR block 31%.
Screening O=C(Nc1ccc(S(=O)(=O)Nc2ncccn2)cc1)C1=COCCO1 returned AmpC no deterg -3%, RE007 growth inh 8%, AmpC detergent -13% and Sm TGR block -26%.
`CCOC(=O)Cn1c(=NC(=O)CSC(C)=O)sc2cc(F)ccc21` gave AmpC no deterg 35µM*, FBPA Giardia inh 1%, RE007 growth inh 15%, AmpC detergent inconclusive and Sm TGR block 1%.
CCOc1ccc(C(C)=O)cc1CN1C(=O)c2ccccc2S1(=O)=O was read as AmpC no deterg -1%, RE007 growth inh 1%, AmpC detergent 1% and Sm TGR block 35µM*.
COc1cccc(OC)c1C(=O)NC(C)CCc1ccccc1 (centres undefined) was read as AmpC no deterg -8%, FBPA Giardia inh 0%, RE007 growth inh -3%, AmpC detergent inconclusive and Sm TGR block -3%.
`CN(C)c1ccc(CN(CC2CCCO2)C(=O)c2cc3ccccc3o2)cc1` (centres undefined) gave AmpC no deterg 27%, RE007 growth inh -5%, AmpC detergent 0% and Sm TGR block -3%.
O=C(NCC1CCCO1)C(c1cccnc1)N(C(=O)Cc1cccs1)c1cccnc1 (centres undefined) was read as AmpC no deterg 0%, FBPA Giardia inh 3%, RE007 growth inh 4%, AmpC detergent inconclusive and Sm TGR block 1%.
For Cc1ccc(N/N=C(/Sc2nnnn2-c2ccccc2)C(=O)c2ccccc2)cc1 the results were AmpC no deterg 4µM*, FBPA Giardia inh 4%, RE007 growth inh 7%, AmpC detergent 35µM* and Sm TGR block -2%.
`Cc1ccc2cccc(NC(=O)c3ccc(-c4ccc(Br)cc4)o3)c2n1` gave AmpC detergent 1% and Sm TGR block -20%.
Screening O=C(c1cc2nc(-c3ccco3)cc(C(F)(F)F)n2n1)N1CCCCCC1 returned AmpC no deterg 30%, FBPA Giardia inh 3%, RE007 growth inh -4%, AmpC detergent -11% and Sm TGR block 35µM*.
Screening O=C(c1nn2c(C(F)(F)F)cc(-c3cccs3)nc2c1Br)N1CCCc2ccccc21 returned AmpC no deterg -25%, FBPA Giardia inh -3%, RE007 growth inh 27%, AmpC detergent inconclusive and Sm TGR block 3%.
`COc1cc(Cl)cc2c1Sc1ccccc1/C2=C/CCN(C)C` gave AmpC no deterg 84%, FBPA Giardia inh 9%, RE007 growth inh -29%, AmpC detergent 4% and Sm TGR block 18µM*.
